Active and inactive are the calls of the source. Unless noted, the rule behind the calls is not given here.
What was measured:
[1] = system: XIP peptide (Xip251-270) binding; assay: small-molecule binders of XIP peptide, primary screen, biochemical, small-molecule microarray, fluorescence 635/667 nm, 0.1 µg/mL protein (AID 1182); settings: fluorescent protein binding, 635 nm, higher = more signal, called active from +8 up or from −8 down
[2] = system: XIP peptide (Xip251-270); assay: small-molecule binders of XIP peptide, primary screen, biochemical, small-molecule microarray, fluorescence 635/667 nm, 0.5 µg/mL protein (AID 1183); settings: small-molecule microarray binding, fluorescence 635 nm; higher = more signal
[3] = Plasmodium falciparum growth inhibition, primary screen, strain 3D7, DAPI fluorescence, 100 nL (AID 1184);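 note: parasites grown inside human red blood cells in medium with human serum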; settings: P. falciparum 3D7 growth, 3 d, higher = more signal
[4] = target: Homeobox protein Hox-A13 (Mus musculus) (UniProt Q62424); assay: inhibitors of HoxA13-DNA binding, primary screen, biochemical, fluorescence polarization, labeled oligonucleotide (AID 1185); settings: 15 min, higher = more signal, called active from +8 up or from −8 down
Sequence of Homeobox protein Hox-A13 (Mus musculus) (Q62424 whole entry, looked up): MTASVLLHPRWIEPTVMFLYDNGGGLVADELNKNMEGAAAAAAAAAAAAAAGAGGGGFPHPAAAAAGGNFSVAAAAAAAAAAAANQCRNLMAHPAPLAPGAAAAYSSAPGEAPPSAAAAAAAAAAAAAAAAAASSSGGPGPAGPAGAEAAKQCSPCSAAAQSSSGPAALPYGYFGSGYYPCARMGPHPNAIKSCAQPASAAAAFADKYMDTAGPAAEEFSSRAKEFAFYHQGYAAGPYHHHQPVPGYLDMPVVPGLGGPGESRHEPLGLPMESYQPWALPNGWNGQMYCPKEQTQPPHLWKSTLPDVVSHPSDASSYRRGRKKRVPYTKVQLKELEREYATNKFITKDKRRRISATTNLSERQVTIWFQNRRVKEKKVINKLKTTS

[5] = inhibitors of hydroxyurea-induced Chk1 phosphorylation, primary screen, imaging, HeLa, phospho-Chk1 antibody, percent positive cells (AID 1186); settings: hydroxyurea-induced phospho-Chk1 immunofluorescence imaging, higher = more signal
[6] = inhibitors of hydroxyurea-induced Chk1 phosphorylation, primary screen, imaging, HeLa, phospho-Chk1 nuclear intensity (AID 1187); settings: hydroxyurea-induced phospho-Chk1 immunofluorescence imaging, higher = more signal

Compound	composite z-score [1]	composite z-score [2]	z-score [3]	z-score [4]	z-score [5]	z-score [6]
CN1CCC(CCCO)=CC1c1cccs1 (stereo unspecified)	0.912 (inactive)	-1	0.896	-4.21 (inactive)	1.02 (inactive)	0.692 (inactive)
C=C(CCCC)/C(=C/C[C@@H](OC(C)=O)c1ccccc1OCCO)c1cc(C(=O)OC)ccc1OC	-0.0324 (inactive)	0.906	-2.51	-4.39 (inactive)	-0.402 (inactive)	0.114 (inactive)
NC(=O)[C@@H]1[C@H]2C(=O)O[C@H](c3ccccc3)[C@H](c3ccccc3)N2[C@H](c2ccc(O)cc2)[C@@]12C(=O)Nc1ccc(C#CC3=CCCCC3)cc12	0.799 (inactive)	0.619	-0.303	-0.487 (inactive)	0.0025 (inactive)	0.518 (inactive)
COc1ccc([C@H]2C[C@H]3C(I)=C[C@@H]2C(=O)[C@]32CO2)cc1	-0.344 (inactive)	0.68	0.456	-1.41 (inactive)	0.125 (inactive)	-0.217 (inactive)
O=C(NCc1ccccc1)[C@@H]1c2ccccc2C(=O)N(C2Cc3ccccc3C2)[C@H]1c1ccc(CO)cc1	0.72 (inactive)	0.731	-0.276	-2.13 (inactive)	0.26 (inactive)	-0.16 (inactive)
COCCCNC(=O)[C@@H]1c2ccccc2C(=O)N(Cc2ccccc2)[C@H]1c1ccc(CO)cc1	-0.267 (inactive)	0.401	0.207	-1.77 (inactive)	-0.0813 (inactive)	-0.452 (inactive)
O=C1C2C=CC(C(O)c3c(F)cccc3Cl)N(Nc3ccccc3F)C2C(=O)N1c1ccccc1 (stereo unspecified)	0.433 (inactive)	0.811	0.562	-0.377 (inactive)	0.486 (inactive)	0.435 (inactive)
C=C(/C(=C/C[C@H](OC(C)=O)c1ccc(OCCO)cc1)c1cc(C(=O)OC)ccc1OC)C(C)C	0.537 (inactive)	0.808	-2.9	-3.69 (inactive)	0.418 (inactive)	1.29 (inactive)
C=C(CCCC)/C(=C/C[C@H](OC(=O)c1ccncc1)c1ccc(OCCO)cc1)c1cc(C(=O)OC)ccc1OC	-0.235 (inactive)	-0.132	-3.09	-2.79 (inactive)	-1.01 (inactive)	-0.504 (inactive)
O=C(CS)NCCCCCNC(=O)[C@@H]1C[C@@H]2C(=O)NCC(=O)N2[C@@H]1c1cccc(OCCO)c1	1.96 (inactive)	0.343	0.082	-3.25 (inactive)	-0.128 (inactive)	0.361 (inactive)
Cc1ccc(/C=C/C=O)cc1	0.551 (inactive)	0.284	1.39	-1.15 (inactive)	0.503 (inactive)	0.713 (inactive)
C=CCN1Cc2ccccc2[C@@H]2OC(c3ccc(OCCCO)cc3)=N[C@]2(CCS(=O)(=O)c2ccccc2)C1=O	0.3 (inactive)	0.799	-2.3	-2.43 (inactive)	-0.386 (inactive)	-0.386 (inactive)
CCCCN1CC=CC23O[C@@H]4C=CCCOC(=O)C4[C@H]2C(=O)N(CCCCCO)[C@@H]3C1=O (stereo partly specified)	-0.17 (inactive)	0.779	0.474	-4.72 (inactive)	-2.17 (inactive)	-1.9 (inactive)
CCOc1cc(C(O)C2C=CC3C(=O)N(c4ccccc4)C(=O)C3N2Nc2ccc(C(C)C)cc2)ccc1O (stereo unspecified)	0.429 (inactive)	0.828	-0.85	-4.72 (inactive)	0.415 (inactive)	0.241 (inactive)
NC(=O)[C@@H]1[C@H]2C(=O)O[C@H](c3ccccc3)[C@H](c3ccccc3)N2[C@H](c2ccc(OCCO)cc2)[C@@]12C(=O)Nc1ccc(C#CC3=CCCCC3)cc12	0.124 (inactive)	0.581	-0.962	1.05 (inactive)	-0.0315 (inactive)	0.0692 (inactive)
C=CC[C@]1(C(=O)NCc2ccccc2)N=C(c2ccc(OCCCO)cc2)O[C@H]1c1ccccc1CN=[N+]=[N-]	-0.274 (inactive)	0.338	-2.53	0.343 (inactive)	-0.158 (inactive)	-0.402 (inactive)
CN(C)CCCCCCNC(=O)[C@@H]1C[C@@H]2C(=O)N[C@@H](CCCC[N+](C)(C)C)C(=O)N2[C@@H]1c1ccc(O)cc1	0.759 (inactive)	0.146	1.99	-1.64 (inactive)	0.702 (inactive)	0.0464 (inactive)
O=C1NC(=O)C2C1C=CC(C(O)C1CC=CCC1)N2Nc1ccccn1 (stereo unspecified)	0.467 (inactive)	0.362	0.45	-0.315 (inactive)	0.113 (inactive)	-0.22 (inactive)

Compound	composite z-score [1]	composite z-score [2]	z-score [3]	z-score [4]	z-score [5]	z-score [6]
[N-]=[N+]=Nc1ccccc1[C@H]1OC(c2ccc(OCCCO)cc2)=N[C@@]1(Cc1ccccc1)C(=O)N1CCOCC1	2.73 (inactive)	0.816	-2.19	-3.84 (inactive)	-0.0747 (inactive)	0.0969 (inactive)
[N-]=[N+]=NCc1ccccc1C[C@@]1(C(=O)NCC(O)CO)N=C(c2ccc(OCCCO)cc2)O[C@@H]1c1ccccc1 (stereo partly specified)	0.691 (inactive)	0.684	-2.03	-4.12 (inactive)	-0.0558 (inactive)	0.274 (inactive)
CC(C)=CCCC(C)=CC(O)C1C=CC2C(=O)N(c3ccccc3)C(=O)C2N1Nc1ccc(C(C)C)cc1 (stereo unspecified)	0.365 (inactive)	0.305	-0.25	-2.82 (inactive)	0.342 (inactive)	0.0288 (inactive)
COc1ccc(-c2cc3c(c(Cc4ccccc4)n2)[Si](C(C)C)(C(C)C)OC3)cn1	0.684 (inactive)	-0.342	-2.79	-2.5 (inactive)	-0.24 (inactive)	-0.828 (inactive)
COCCOC(=O)N1C(=O)[C@@]2(c3ccccc31)[C@H](C(=O)N1CCc3cc(OC)c(OC)cc3C1)[C@H]1C(=O)O[C@H](c3ccccc3)[C@H](c3ccccc3)N1[C@@H]2c1ccc(O)cc1	1.58 (inactive)	0.807	-0.45	-1.34 (inactive)	-0.437 (inactive)	-0.469 (inactive)
CCOC(=O)C1=CC[C@H]2C(=O)N(c3ccccc3)C(=O)[C@@H]12	0.571 (inactive)	0.903	-0.55	-3.98 (inactive)	0.152 (inactive)	-0.177 (inactive)
CC(=O)n1cc(C(O)C2C=CC3C(=O)NC(=O)C3N2Nc2ccccn2)c2ccccc21 (stereo unspecified)	-0.251 (inactive)	0.785	0.249	-2.99 (inactive)	0.5 (inactive)	-0.392 (inactive)
OB1C=CCC(CCc2ccccc2)O1 (stereo unspecified)	-1.15 (inactive)	0.965	-0.355	-2.13 (inactive)	-0.591 (inactive)	-0.212 (inactive)
O=C1NC(=O)C2C1C=CC(C(O)c1ccc(-c3ccccc3)s1)N2Nc1ccc(Cl)cc1Cl (stereo unspecified)	-0.142 (inactive)	0.701	-0.0328	-3.64 (inactive)	0.197 (inactive)	0.136 (inactive)
[N-]=[N+]=NCc1ccccc1[C@@H]1OC(c2ccc(OCCCO)cc2)=N[C@]1(CCS(=O)(=O)c1ccccc1)C(N)=O	0.57 (inactive)	0.869	-0.397	-3.55 (inactive)	-0.0248 (inactive)	0.227 (inactive)
COCCCNC(=O)[C@@H]1c2ccccc2C(=O)N(Cc2ccccc2OC)[C@H]1c1ccc(CO)cc1	0.694 (inactive)	-0.0218	-1.99	-2.85 (inactive)	-0.481 (inactive)	-0.576 (inactive)
COC(=O)[C@@]1(Cc2ccc(F)cc2)[C@H]2c3cc(C(=O)N(C)C)n(Cc4ccc(C)o4)c3C[C@H]2CN1C(=O)c1ccccc1	1.66 (inactive)	0.665	-1.44	-2.94 (inactive)	0.262 (inactive)	-0.0286 (inactive)
COC(=O)[C@]1(Cc2ccccc2)N=C(c2ccc(OCCCO)cc2)O[C@@H]1c1ccccc1N=[N+]=[N-]	0.062 (inactive)	0.685	-2.27	-2.66 (inactive)	-0.566 (inactive)	-0.724 (inactive)
COC(=O)[C@@]1(Cc2ccc(F)cc2)[C@H]2c3cc(C(=O)N(C)C)n(Cc4cc(C)n(C)n4)c3C[C@H]2CN1C(=O)c1ccccc1	0.537 (inactive)	0.801	-0.358	-1.42 (inactive)	0.669 (inactive)	0.333 (inactive)
CN(C)CCCC[C@@H]1NC(=O)[C@H]2C[C@@H](C(=O)NCCCCCN)[C@@H](c3cccc(OCCO)c3)N2C1=O	2.88 (inactive)	0.84	-0.419	-2.91 (inactive)	0.658 (inactive)	0.729 (inactive)
COC(=O)c1c(CC[C@@H](CO)NC(=O)NCCc2c[nH]c3ccccc23)oc(C(=O)Cc2ccccc2)c1C(=O)OC	1.4 (inactive)	0.713	-0.0066	-6.54 (inactive)	-0.216 (inactive)	-0.098 (inactive)
CC(C)[C@@H](C(=O)O)n1cc(C2(O)CCCCC2)nn1	0.142 (inactive)	0.297	0.564	-0.619 (inactive)	-0.3 (inactive)	-0.12 (inactive)
O=C1C2C=CC(C(O)C=Cc3ccc([N+](=O)[O-])cc3)N(Nc3ccccc3F)C2C(=O)N1c1ccccc1 (stereo unspecified)	0.308 (inactive)	0.774	-0.448	-4.79 (inactive)	-0.668 (inactive)	-1.16 (inactive)

— PubChem BioAssay
